# Data from PubChem BioAssay AID651998 (The Scripps Research Institute Molecular Screening Center, 2013).
# Target: Acyl-protein thioesterase 1 (Homo sapiens) (UniProt O75608)
# Assay: LYPLA1 enzyme kinetics with inhibitors – biochemical, substrate-based fluorescence, Ki, Km, late-stage follow-up (AID 651998)
# Settings: recombinant LYPLA1, resorufin acetate hydrolysis fluorescence, without test compound, enzyme Km for substrate
# Sequence of Acyl-protein thioesterase 1 (Homo sapiens) (O75608 whole entry, looked up): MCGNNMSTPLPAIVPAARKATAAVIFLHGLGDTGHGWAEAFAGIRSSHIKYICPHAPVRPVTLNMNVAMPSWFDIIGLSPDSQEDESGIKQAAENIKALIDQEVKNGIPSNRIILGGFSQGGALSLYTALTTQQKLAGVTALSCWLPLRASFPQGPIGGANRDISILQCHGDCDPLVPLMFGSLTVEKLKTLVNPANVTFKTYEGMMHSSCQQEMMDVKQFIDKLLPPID
smiles,measurement,value
O=C(CN1CCN(C(=O)c2ccco2)CC1)Nc1cc(C(F)(F)F)ccc1Cl,Km,28.3 µM
